Test results taken from the supplement of paper PMC11417369.
± gives the standard deviation of the averaged measurements. Over roughly 25,000 sequences, “ln(normalized median fluorescence intensity)” has its median near 7.9; the highest 2% begin near 11. Only a selection was taken, and the highest values are over-represented in it overall.

System: PfAP2-I AP2 domain 3 (GST-tagged)
Test: gcPBM binding intensity (ln(normalized median fluorescence intensity)); higher = stronger DNA binding
Method in brief: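 GST-tagged P. falciparum DNA-binding domains, expressed in E. coli (about 25 μg on average), were applied for 1 h to an Agilent 4 × 180k array of primer-extended double-stranded 36-bp intergenic genomic probes plus negative controls. The binding buffer was 1× PBS with 1% milk, 0.2 mg/ml BSA, 0.5% salmon testes DNA and 0.03% Triton X-100. Bound protein was detected with Alexa488 anti-GST antibody and scanned at 488 nm. Binding intensity is the highest Masliner-normalised natural-log median intensity across replicate spots of either probe orientation.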

Sequence	gcPBM binding intensity (ln)
TGTGTATATAAATAATGTACATATATATTTTTTTAT [XGTACX_site7341]	7.79 ± 0.22
AATGAGAATTTTATTACACACTTTAATATATTTTCA [CACACA_site784]	7.7 ± 0.53
TATAATAATAATTATACATGCATGAATATTTATATG [TGCATGCA_site811]	7.67 ± 0.21
AAAATATAATATATTGCACACAAAAAGTGAATTATT [CACACA_site8489]	10 ± 0.62
ACATATTAAATATGAGTGCAATATATATATATATAA	10.9 ± 0.43
TGAAATAACCCATGTGCATGCACTTCAATAACTGAA [TGCATGCA_site1041]	9.54 ± 0.47
ATATATATATATGCATGTACATATATTTGTTATATC [XGTACX_site3197]	9.22 ± 0.27
AAAGTATATAGGATACGTACATACATAAATAAATAA [XGTACX_site8216]	7.84 ± 0.73
TTTCTCCATATTAAAGTGCATTAATAACAAAAATAA [GTGCAC_site9934]	11.4 ± 0.81
TATTCTTCAATTTAAAGTACAAAAATTACTATACTT [XGTACX_site6599]	7.58 ± 0.28
GGTTATAACCCACATGCACACGTAAATAAATATTAT [CACACA_site5992]	8.77 ± 0.3
ATGATATGCAATTTAGTGCATAACAAAATTGGTATA	10.9 ± 0.49
TGTAAAATATAAAAAGTGCATTTCTTTTAATATGAT	9.96 ± 0.19
TAATATATAACGTGCACACACACATCTACGTATGAA [CACACA_site5080]	10.82 ± 0.099
AAAACACAATTTATTACACACATATATTATAGATTA [CACACA_site6780]	7.61 ± 0.68
TTCTCATTCAAATTAGTGCATTTTTGTTATTACATT	9.81 ± 0.2
TATATATTAAAAATAGTGCAAAATAATATATATATA [GTGCAC_site9716]	10.78 ± 0.021
TTTTTTTTGATATATACACACAATAAATAAATATAA [CACACA_site7400]	7.78 ± 0.39
TAGACAAAATATAATGCACACTATTATTTTTATTTA [CACACA_site5508]	11 ± 0.73
AGAGATACATAAAAAAGTACATATAAAATTTAGGAA [XGTACX_site7201]	7.96 ± 0.19

Sequence	gcPBM binding intensity (ln)
TAATATATATATATGGTGCATTTAATTTATATATAA	11.2 ± 0.74
TTTTTATATGCGTATTGTACATTATACATATATATA [XGTACX_site6786]	7.97 ± 0.38
TATAATAATATTATAGTGCATATTATTTATATATAA [GTGCAC_site9820]	9.72 ± 0.16
ACAATAAATATGTGGTTGCACTTATAATATATTTAT	8.66 ± 0.4
AATATAAGGATATATACACACATAAATACATACATA [CACACA_site7859]	7.67 ± 0.59
AAAGATATAAATTACTGTACTAATGAAATTGGTAAA [XGTACX_site3582]	7.67 ± 0.28
GGTGTTTTTCACAGATGTACACAAATAAAAAAGAAA [XGTACX_site4454]	8.39 ± 0.47
ATAAATTATATTCAAGTGCATGTAACTTATTATTAT	8.29 ± 0.32
AAAAATAATGCACATATATATAATATGTATATGTAT [CACACA_negctrl_site443]	11 ± 0.6
GTTAATATTTTTGGGGGTACTTAAAAAAAAAAAAAA [XGTACX_site1477]	9.29 ± 0.26
ATATATATATATTTCGCACACATAATCTTATTAAAT [CACACA_site2579]	9.22 ± 0.31
TATTATAATATATTTGTGCACATAATACCTCCGCTA [GTGCAC_site9570]	10.7 ± 0.18
AATATGAAATATATTACACACATTTATATGTTGAAA [CACACA_site1427]	7.59 ± 0.39
ATTCAATATTTATACACACACACTTTTAATAATTAA [CACACA_site7725]	8.05 ± 0.55
TATCATATATGAAGGTGTACGATTTATTATATAAAT [XGTACX_site7010]	7.87 ± 0.54
TAATCATAAAAAAATACACACATATAAAATATAGAT [CACACA_site7020]	7.51 ± 0.63
CATATATATTTTATATGTACATATATATTTTATATA [XGTACX_site8665]	7.59 ± 0.15
TTCCTGTTAATTACAACACACAATTCTTATTTTATG [CACACA_site6507]	7.98 ± 0.52
TTTATTTAAAATAAGTGTACTAGAAAAATTAAGCAG [XGTACX_site4982]	8.55 ± 0.16
TATTTGTATAAATAAAAATAATATATATCAAATAAC [CACACA_negctrl_site218]	7.57 ± 0.55

Sequence	gcPBM binding intensity (ln)
TAAGAAATAAATAGTACACACATAGACACCCACCGA [CACACA_site1516]	8.86 ± 0.15
TTTATTTTTATTTTTGTGCACGGGATTAAATAAAAG [GTGCAC_site9842]	11.22 ± 0.092
AACTCATAGGAGTGTGCACACAAAAAATTAAAAAAA [CACACA_site8996]	9.52 ± 0.42
TAAAAATATTTTCATTGTACATATATATAAATATAT [XGTACX_site1123]	7.59 ± 0.3
GAATGTAAATATTAAAGTACACAGAATATATCTTCA [XGTACX_site8149]	7.79 ± 0.16
TATGTATAAATATATGCACACATATATATATTTATA [CACACA_site9150]	8.85 ± 0.26
AAATATATAAAAGTATGTACATATGAAAAATATATA [XGTACX_site6165]	8 ± 0.52
TGTTATATGTTCAAATGTACAAATCATATACATGTT [XGTACX_site3192]	7.5 ± 0.65
TGTCCAATTTTTTATCGTACATAATATATAAATAAA [XGTACX_site1705]	8.01 ± 0.33
TTTTTGTTATTTTTAGTGCACATTTAAGGGTGTATT	11.4 ± 0.53
AAGATAAAATTATGCACACATACGAATAATTTTAAA [CACACA_site1705]	9.79 ± 0.39
ATCTATATTATTTCTACACACATATCTATAATATGT [CACACA_site7561]	7.85 ± 0.72
TATATATAATATTATACACACATATCTGCATAATAT [CACACA_site4202]	8.13 ± 0.49
ACTACATAATACTATTCACACATTTTTTTTTTTTTT [CACACA_site5794]	7.83 ± 0.58
AAAAAAAAAAAAAAAACACACAAACAAATGAATAAA [CACACA_site5769]	8.76 ± 0.66
AAAATAAACTATAGTACACACTTATTATTATGAAAT [CACACA_site5488]	7.92 ± 0.3
AATATAATATAATGCACACATAAAAAAAAAAAAATC [CACACA_site1303]	11 ± 0.64
AAAAAAAAAAAACACACACACACACCGATACATACA [CACACA_site8849]	7.92 ± 0.45
ATATGTAGAAGTAATGCACACATATGTATATATATA [CACACA_site8796]	10.8 ± 0.48
